Assay results as given in article PMC9911399, “Two distinct binding modes provide the RNA-binding protein RbFox with extraordinary sequence specificity”.
Positions count from the first letter of the chain named. Over roughly 16,000 sequences, “ka relative to ugcaugu” has its median near 0.096; the highest 2% begin near 0.35. Shown is part of a subset that was picked to be rich in the highest values.

T1: RBFOX1 RRM RbFoxmut (Fox-RRM*) (Homo sapiens, UniProt Q9NWB1 109-208, R118D;E147R;N151S;E152T)
T1 sequence: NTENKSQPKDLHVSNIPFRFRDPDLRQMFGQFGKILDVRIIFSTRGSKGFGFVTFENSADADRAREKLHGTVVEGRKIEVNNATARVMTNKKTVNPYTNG

B1: CGCGCUU (DNA:RNA)
RNA: GGGAGACCGGAAUUCAGAUUGUCCCGCGCUUUUAAAUCCCGUCGUAGCCACCA
DNA 1: CAATCTGAATTCCGGTCTCCC
DNA 2: TGGTGGCTACGACGGGATT
B2: AGAAGCG (DNA:RNA)
RNA: B1 RNA with C25A, C27A, G28A, C29G, U30C, U31G
DNA 1: CAATCTGAATTCCGGTCTCCC
DNA 2: TGGTGGCTACGACGGGATT
B3: CUCCUCC (DNA:RNA)
RNA: B1 RNA with G26U, G28C, C29U, U30C, U31C
DNA 1: CAATCTGAATTCCGGTCTCCC
DNA 2: TGGTGGCTACGACGGGATT
B4: UGCAAUC (DNA:RNA)
RNA: B1 RNA with C25U, G28A, C29A, U31C
DNA 1: CAATCTGAATTCCGGTCTCCC
DNA 2: TGGTGGCTACGACGGGATT
B5: CCUGCAU (DNA:RNA)
RNA: B1 RNA with G26C, C27U, U30A
DNA 1: CAATCTGAATTCCGGTCTCCC
DNA 2: TGGTGGCTACGACGGGATT
B6: UGAAUCU (DNA:RNA)
RNA: B1 RNA with C25U, C27A, G28A, C29U, U30C
DNA 1: CAATCTGAATTCCGGTCTCCC
DNA 2: TGGTGGCTACGACGGGATT
B7: UGCAUCU (DNA:RNA)
RNA: B1 RNA with C25U, G28A, C29U, U30C
DNA 1: CAATCTGAATTCCGGTCTCCC
DNA 2: TGGTGGCTACGACGGGATT
B8: CUGCAGA (DNA:RNA)
RNA: B1 RNA with G26U, C27G, G28C, C29A, U30G, U31A
DNA 1: CAATCTGAATTCCGGTCTCCC
DNA 2: TGGTGGCTACGACGGGATT
B9: CUGCAUC (DNA:RNA)
RNA: B1 RNA with G26U, C27G, G28C, C29A, U31C
DNA 1: CAATCTGAATTCCGGTCTCCC
DNA 2: TGGTGGCTACGACGGGATT
B10: AGCAGCA (DNA:RNA)
RNA: B1 RNA with C25A, G28A, C29G, U30C, U31A
DNA 1: CAATCTGAATTCCGGTCTCCC
DNA 2: TGGTGGCTACGACGGGATT
B11: ACAAAUC (DNA:RNA)
RNA: B1 RNA with C25A, G26C, C27A, G28A, C29A, U31C
DNA 1: CAATCTGAATTCCGGTCTCCC
DNA 2: TGGTGGCTACGACGGGATT
B12: GCGUGGA (DNA:RNA)
RNA: GGGAGACCGGAAUUCAGAUUGUCCGCGUGGAUUAAAUCCCGUCGUAGCCACCA
DNA 1: CAATCTGAATTCCGGTCTCCC
DNA 2: TGGTGGCTACGACGGGATT
B13: UUGGAGA (DNA:RNA)
RNA: B12 RNA with G25U, C26U, U28G, G29A
DNA 1: CAATCTGAATTCCGGTCTCCC
DNA 2: TGGTGGCTACGACGGGATT
B14: GUGGAGA (DNA:RNA)
RNA: B12 RNA with C26U, U28G, G29A
DNA 1: CAATCTGAATTCCGGTCTCCC
DNA 2: TGGTGGCTACGACGGGATT
B15: GUGGAUC (DNA:RNA)
RNA: B1 RNA with C25G, G26U, C27G, C29A, U31C
DNA 1: CAATCTGAATTCCGGTCTCCC
DNA 2: TGGTGGCTACGACGGGATT
B16: UUGGAUG (DNA:RNA)
RNA: B1 RNA with C25U, G26U, C27G, C29A, U31G
DNA 1: CAATCTGAATTCCGGTCTCCC
DNA 2: TGGTGGCTACGACGGGATT
B17: GUGGAUG (DNA:RNA)
RNA: B1 RNA with C25G, G26U, C27G, C29A, U31G
DNA 1: CAATCTGAATTCCGGTCTCCC
DNA 2: TGGTGGCTACGACGGGATT
B18: GUGGAUU (DNA:RNA)
RNA: B1 RNA with C25G, G26U, C27G, C29A
DNA 1: CAATCTGAATTCCGGTCTCCC
DNA 2: TGGTGGCTACGACGGGATT
B19: UUGGAUU (DNA:RNA)
RNA: B1 RNA with C25U, G26U, C27G, C29A
DNA 1: CAATCTGAATTCCGGTCTCCC
DNA 2: TGGTGGCTACGACGGGATT
B20: UUGGAUC (DNA:RNA)
RNA: B1 RNA with C25U, G26U, C27G, C29A, U31C
DNA 1: CAATCTGAATTCCGGTCTCCC
DNA 2: TGGTGGCTACGACGGGATT
B21: GGCCUAA (DNA:RNA)
RNA: B1 RNA with C25G, G28C, C29U, U30A, U31A
DNA 1: CAATCTGAATTCCGGTCTCCC
DNA 2: TGGTGGCTACGACGGGATT
B22: GUUCGUA (DNA:RNA)
RNA: B12 RNA with C26U, G27U, U28C, G30U
DNA 1: CAATCTGAATTCCGGTCTCCC
DNA 2: TGGTGGCTACGACGGGATT
B23: UUCUUCA (DNA:RNA)
RNA: B12 RNA with G25U, C26U, G27C, G29U, G30C
DNA 1: CAATCTGAATTCCGGTCTCCC
DNA 2: TGGTGGCTACGACGGGATT
B24: UGCGUAU (DNA:RNA)
RNA: B1 RNA with C25U, C29U, U30A
DNA 1: CAATCTGAATTCCGGTCTCCC
DNA 2: TGGTGGCTACGACGGGATT
B25: AUAGGAG (DNA:RNA)
RNA: B1 RNA with C25A, G26U, C27A, C29G, U30A, U31G
DNA 1: CAATCTGAATTCCGGTCTCCC
DNA 2: TGGTGGCTACGACGGGATT
B26: CAGGGCG (DNA:RNA)
RNA: B1 RNA with G26A, C27G, C29G, U30C, U31G
DNA 1: CAATCTGAATTCCGGTCTCCC
DNA 2: TGGTGGCTACGACGGGATT
B27: GAUCCAA (DNA:RNA)
RNA: B12 RNA with C26A, G27U, U28C, G29C, G30A
DNA 1: CAATCTGAATTCCGGTCTCCC
DNA 2: TGGTGGCTACGACGGGATT
B28: AGCUUUC (DNA:RNA)
RNA: B1 RNA with C25A, G28U, C29U, U31C
DNA 1: CAATCTGAATTCCGGTCTCCC
DNA 2: TGGTGGCTACGACGGGATT
B29: GGAUGCC (DNA:RNA)
RNA: B12 RNA with C26G, G27A, G30C, A31C
DNA 1: CAATCTGAATTCCGGTCTCCC
DNA 2: TGGTGGCTACGACGGGATT
B30: CGAUGCG (DNA:RNA)
RNA: B1 RNA with C27A, G28U, C29G, U30C, U31G
DNA 1: CAATCTGAATTCCGGTCTCCC
DNA 2: TGGTGGCTACGACGGGATT
B31: GAAUGCG (DNA:RNA)
RNA: B12 RNA with C26A, G27A, G30C, A31G
DNA 1: CAATCTGAATTCCGGTCTCCC
DNA 2: TGGTGGCTACGACGGGATT
B32: GAAUGCC (DNA:RNA)
RNA: B12 RNA with C26A, G27A, G30C, A31C
DNA 1: CAATCTGAATTCCGGTCTCCC
DNA 2: TGGTGGCTACGACGGGATT
B33: CGAUGCC (DNA:RNA)
RNA: B1 RNA with C27A, G28U, C29G, U30C, U31C
DNA 1: CAATCTGAATTCCGGTCTCCC
DNA 2: TGGTGGCTACGACGGGATT
B34: GAAUCCC (DNA:RNA)
RNA: B12 RNA with C26A, G27A, G29C, G30C, A31C
DNA 1: CAATCTGAATTCCGGTCTCCC
DNA 2: TGGTGGCTACGACGGGATT

biological target: T1, RBFOX1 RRM RbFoxmut (Fox-RRM*); experiment: EMSA; HiTS-Eq, 1 nM pool, 10 min; buffer printed only for the single-RNA assays: 10 mM Tris pH 7.5, 150 mM NaCl, 3.4 mM EDTA, 0.001% NP-40, 30 C; conditions: tags: His6 N-terminal (pET28a); label: 5' 32P
In short: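 These values rest on relative association constants, computed from read-count changes of each RNA species versus the control reaction and normalised to the cognate motif. Reads came from free RNA recovered by 8% native PAGE after purified RbFox RRM (wild type or mutant) at increasing concentrations was equilibrated for 10 min in 50 µL with 1 nM of a 5′-radiolabelled pool with 7 randomized nucleotides and DNA-annealed flanks.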

Binder | binding signal
B1 | 0.1 KA relative to UGCAUGU
B2 | 0.107 KA relative to UGCAUGU
B3 | 0.0813 KA relative to UGCAUGU
B4 | 0.102 KA relative to UGCAUGU
B5 | 0.139 KA relative to UGCAUGU
B6 | 0.244 KA relative to UGCAUGU
B7 | 0.727 KA relative to UGCAUGU
B8 | 0.136 KA relative to UGCAUGU
B9 | 0.457 KA relative to UGCAUGU
B10 | 0.14 KA relative to UGCAUGU
B11 | 0.0702 KA relative to UGCAUGU
B12 | 0.092 KA relative to UGCAUGU
B13 | 0.0955 KA relative to UGCAUGU
B14 | 0.118 KA relative to UGCAUGU
B15 | 0.357 KA relative to UGCAUGU
B16 | 0.61 KA relative to UGCAUGU
B17 | 1.04 KA relative to UGCAUGU

Binder | binding signal
B18 | 0.1 KA relative to UGCAUGU
B19 | 0.106 KA relative to UGCAUGU
B20 | 0.321 KA relative to UGCAUGU
B21 | 0.0594 KA relative to UGCAUGU
B22 | 0.155 KA relative to UGCAUGU
B23 | 0.111 KA relative to UGCAUGU
B24 | 0.143 KA relative to UGCAUGU
B25 | 0.097 KA relative to UGCAUGU
B26 | 0.123 KA relative to UGCAUGU
B27 | 0.0776 KA relative to UGCAUGU
B28 | 0.0646 KA relative to UGCAUGU
B29 | 0.168 KA relative to UGCAUGU
B30 | 0.113 KA relative to UGCAUGU
B31 | 0.763 KA relative to UGCAUGU
B32 | 0.356 KA relative to UGCAUGU
B33 | 0.206 KA relative to UGCAUGU
B34 | 0.0694 KA relative to UGCAUGU
